The record followed here is PubChem BioAssay AID1259415 (National Center for Advancing Translational Sciences (NCATS), 2018).

Out of some 410,000 compounds screened, about 18,000 (4.4%) were called active. Not shown: some 7% with an inconclusive outcome. The sample holds actives, similar compounds and a random draw of the others, so the mix is not that of the screen. A number with no mark means an inactive call. Rule as the data show it: active = activity change below about -60%; inconclusive = no clear call, values can overlap the other calls; inactive = above about -39%.
% is scaled to controls: 0 for no effect and ±100 for the full control effect.

The nature of this assay: qHTS Assay for inhibitors of the human cytomegalovirus (HCMV). The settings on record: HFF cells, HCMV-luciferase reporter, 72 h; at 57.5 µM; stronger effect = lower value. Put shortly:
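After 16 h attachment at 37C, HFF cells received test compound and HCMV-luciferase (1 PFU/cell); reporter luminescence read 72 h later, data normalized against buffer-only and known inhibitor Salinomycin.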
A general note: In qHTS, concentration-response curves come from the screen itself.
Take `O=c1c2ccccc2nc(/C=C/c2ccc(F)cc2)n1-c1ccccc1O`: the activity change, negative = inhibition was -99.8% (active).
In the case of `O=C1Nc2cc(Cl)c(Cl)cc2N(O)N1c1ccccc1Cl` it was -10%; in that of `CCOC(=O)c1ccn(S(=O)(=O)c2ccc(C)cc2)c1-c1ccccc1`, -18.7%; in that of `O=C(Nc1ccccc1Cl)/C(Cl)=C(\Cl)S(=O)c1ccccc1` (configuration not stated), -100% (active).
On to `COc1cccc(NC(=O)CSC2=Nc3ccccc3C3=NC(CC(=O)NC4CCCCC4)C(=O)N23)c1` (configuration not stated), for which the activity change, negative = inhibition is 14%.
On to `N#C/C(=C(\O)CCl)c1nnc2n1CCCCC2`, for which the activity change, negative = inhibition is -20.4%.
Then `COc1ccc2c(c1)c(N1CCCC1=O)c(C(=O)Nc1ccc(OC)c(Cl)c1)n2C`, with -18.9%; and `CC(C)(C)NC(=O)CSc1nc(-c2ccc(F)cc2)cc(C(F)(F)F)n1`, with -8.55%; and `CCc1ccc(OCC(=O)OCC(=O)c2c(N)n(C)c(=O)n(C)c2=O)cc1`, with -68.3% (active).
In the case of `COc1ccc(C2(CNC(=O)Cc3ccc(OC)c(OC)c3)CCCC2)cc1` it was -33.6%.
In the case of `Nc1cc(N2CCCCCC2)c2nonc2c1[N+](=O)[O-]` it was -24.1%.
In the case of `CNS(=O)(=O)c1cccc(C(=O)NC2CCCc3ccccc32)c1` (configuration not stated), the activity change, negative = inhibition was -19.2%.
Regarding `CC1=C(c2ccc(C)cc2)S(=O)(=O)NC1=NCCCN1CCN(c2cc(C)ccc2C)CC1`, the activity change, negative = inhibition was -96.1% (active).
In the case of `Cc1[nH]c2ccccc2c1C(=O)C(C)Sc1nnc(C2CC2)o1` (configuration not stated) it was 0%; in that of `Cc1nc2ccc(S(=O)(=O)N(CC(=O)Nc3ccc(F)cc3)Cc3ccccc3)cc2s1`, -20.3%; in that of `O=C(COc1ncnc2ccccc12)NC(=O)NCc1ccccc1`, -32.5%.
`Cc1ccc(C(=O)OCC(=O)Nc2ccc(Cl)cn2)cc1S(=O)(=O)N1CCOCC1`: the activity change, negative = inhibition was -11.7%.
In the case of `Cc1cccc(-n2nc3c(c2NC(=O)c2ccc(Br)o2)CSC3)c1C`, the activity change, negative = inhibition is 14.4%.
Consider `CCc1nn(CC(=O)Nc2cc(C)cc(C)c2)c(=O)c2cc3sccc3n12`, for which the activity change, negative = inhibition is -8.76%.
In the case of `O=C1NC(=O)N(CCc2ccc(F)cc2)C(=O)/C1=C/C=C/c1ccccc1` it was -71.6% (active); in that of `COc1cccc(-n2ccn(CC(=O)NCc3ccc(C)cc3)c(=O)c2=O)c1`, -17.1%.
In the case of `CC1CN(C(=O)N2CCC(C(=O)NCc3cccs3)CC2)c2ccccc2O1` (configuration not stated) it was 8.43%; in that of `Cc1ccc(-c2nc3ccccn3c2Nc2c(C)cccc2C)o1`, -20.4%; in that of `CN(C)CCCN(C(=O)c1ccc(S(=O)(=O)N2CCCc3ccccc32)cc1)c1nc2ccc(F)cc2s1`, -113% (active).
Then `Cc1cccc(NC(=O)N2CCC(CN3CCc4ccccc4C3)CC2)c1C`, with 7.59%; and `O=[N+]([O-])c1cc(-c2nc(-c3ccccc3)no2)ccc1NCc1ccco1`, with 82.5%.
With `COC(=O)c1ccc(Nc2ncnc3sccc23)cc1`, the activity change, negative = inhibition was -62.4% (active).
In the case of `COCCn1c(CCC(=O)Nc2cc(C)ccc2C)nc2cccnc21` it was 5.25%; in that of `Cn1nc(C(=O)OCC(=O)N(Cc2ccccc2)C(C)(C)C)c2ccccc2c1=O`, 2.54%.
Then `O=c1nc(N2CCOCC2)nc2n1CCO2`, with -26.3%; and `CN1C(=O)/C(=C/C=C2\SCCN2C)OC1=S`, with 143%; and `CC(C)=CCc1ccc(O)c(=O)cc1C(C)C`, with -101% (active).
In the case of `COc1ccc(CCN2CC(C(=O)OCC(=O)NCc3ccccc3Cl)CC2=O)cc1OC` (configuration not stated) it was 16.6%; in that of `Cc1nnsc1C(=O)N/N=C/c1cccc(C(F)(F)F)c1`, -22.9%; in that of `CSc1ccc(CNCCN2CCOCC2)cc1`, 0%.
For `COc1ccc(NC(=O)CN(C)C(=O)c2cc(C3CC3)nn2-c2ccccc2)cc1`, the activity change, negative = inhibition is -100% (active).
Then `Cc1nn(-c2ccccc2)c2c1C(c1cccc([N+](=O)[O-])c1)N(c1ccccc1)C(=O)N2` (configuration not stated), with -9.36%; and `COC(=O)c1ccc2c(c1)S(=O)(=O)NC2C` (configuration not stated), with 24.6%; and `CS(=O)(=O)c1ccccc1C(=O)Nc1ccc2sccc2c1`, with 22.5%.
As for `CCCCn1cc(S(=O)(=O)c2ccc(OCC)cc2)c(=O)c2cc(OC)c(OC)cc21`, the activity change, negative = inhibition was 44.7%.
In the case of `CC1(Cc2cccc(C#N)c2)C(=O)Nc2ccc(-c3cccc(C(F)(F)F)c3)cc21` (configuration not stated), the activity change, negative = inhibition is -96.6% (active).
In the case of `CCCS(=O)(=O)Nc1cccc(-c2cn3ccsc3n2)c1` it was -0.309%; in that of `COc1ccc2c(c1)c(C(=O)N/N=C/c1cccs1)c(C)n2C`, -14.7%.
Then `CCOC(=O)C1=C(N)N(c2ccc(C)cc2)C2=C(C(=O)CCC2)C1c1cccs1` (configuration not stated), with -86.5% (active); and `CC(=O)Nc1ccc(NC(=O)CCN2C(=O)C3CC=CCC3C2=O)cc1` (configuration not stated), with 19.5%.
In the case of `O=[N+]([O-])c1cc([N+](=O)[O-])c2cccnc2c1O` it was -19.7%.
Regarding `COc1cc(OC)cc(C(=O)Nc2cc3nn(-c4ccccc4)nc3cc2Cl)c1`, the activity change, negative = inhibition is 99.1%.
For `COC(=O)c1ccc(CSc2nnc(NC(C)C)s2)cc1`, the activity change, negative = inhibition was -2.57%.
Turning to `CC(=O)Nc1ccc(NC(=O)COC(=O)C2CCC(C(C)(C)C)CC2)cc1` (configuration not stated), the activity change, negative = inhibition was -11.6%.
In the case of `COc1ccc(CNc2nc(-c3ccc(Cl)cc3)nn2S(=O)(=O)c2ccc(C)cc2)cc1` it was 9.27%.
As for `CC(=O)Nc1ccc(NC(=O)CC2CCCC2)cc1`, the activity change, negative = inhibition was -33.3%.
Regarding `Fc1ccc(C(Nc2ccc(Cl)c(C(F)(F)F)c2)c2nnc(-c3ccccc3)o2)cc1` (configuration not stated), the activity change, negative = inhibition is -0.379%.
On to `O=C(COC(=O)Cc1c[nH]c2ccccc12)NCCc1ccccc1`, for which the activity change, negative = inhibition is 10.5%.
Then `COc1cccc(OC)c1C(=O)OCC(=O)/C(C#N)=C(\C)N`, with -27.5%.
In the case of `Cc1ccc(-c2noc(-c3nnn(-c4cccc(C(F)(F)F)c4)c3N)n2)cc1` it was 15.9%.
In the case of `CN1CN(C)c2ccc([N+](=O)[O-])c3cccc1c23` it was -90% (active); in that of `Cc1ccccc1Cn1nc(C)c(NC(=O)c2cc(-c3ccc(F)cc3)on2)c1C`, -10.2%; in that of `COc1ccc(OC)c(-c2csc(-c3c(N)c(C(=O)c4ccccc4)n4ccccc34)n2)c1`, 5.78%.
On to `CC(C)(C)c1ccc(C(=O)Nc2ccc3c(c2)CCCN3C(=O)c2cccs2)cc1`, for which the activity change, negative = inhibition is -80.2% (active).
Then `COc1ccc(C2C(=O)N(C3CCCCC3)CC(=O)N2Cc2ccccc2Cl)cc1OC` (configuration not stated), with -0.212%; and `CCc1ccccc1N(C)C(=O)C1CCCN(c2ncnc3onc(-c4ccc(F)cc4)c23)C1` (configuration not stated), with 6.75%; and `Cc1ccc2oc(=O)c3cnn(CC(=O)N4CCN(c5cccc(Cl)c5)CC4)c3c2c1`, with -2.47%.
Consider `Cc1cccc(NC(=O)CSc2ncc(-c3ccccc3)[nH]2)c1C`, for which the activity change, negative = inhibition is 45.4%.
In the case of `COc1ccc(NC(=O)C(C)SCc2ccccc2)cc1` (configuration not stated) it was -10.8%; in that of `COc1ccc(-n2c(SCC(=O)Nc3ccc(Cl)c(C)c3)nc3n[nH]c(C)c3c2=N)cc1`, 0%.
Then `CCOC(=O)NN1C(=O)c2ccccc2NC1c1cccc(O)c1` (configuration not stated), with -96.9% (active).
Then `CCOc1ccc(NC(=O)C2CCN(S(=O)(=O)c3cc(-c4noc(C)n4)ccc3C)CC2)cc1`, with 10.9%.
Take `COC(=O)[C@@]1(Cc2ccc(OC)cc2)[C@H]2c3cc(C(=O)N4CCCC4)n(Cc4ccc(OC(F)(F)F)cc4)c3C[C@H]2CN1C(=O)c1ccccc1`: the activity change, negative = inhibition was -18.9%.
In the case of `O=C(CCNC(=O)c1ccc(Cl)cc1)NC1CCCc2ccccc21` (configuration not stated) it was -82% (active); in that of `CCn1c2ccccc2c2cc(CN3CCN(Cc4cccc(Cl)c4)CC3)ccc21`, -0.564%.
In the case of `COc1ccc2c3c([nH]c2c1)[C@@H](CO)N(C(=O)C1CC1)CC31CCN(Cc2nccs2)CC1` it was -2.14%; in that of `CC1CC(C)CN(S(=O)(=O)c2cccc(C(=O)N3C(=O)c4cccc(N)c4C3=O)c2)C1` (configuration not stated), 4.25%; in that of `CCOC(=O)N/N=C/c1cccnc1`, -60.5% (active).
`Cc1ccoc1C(=O)Nc1cccc(Oc2ccccc2)c1`: the activity change, negative = inhibition was 16.8%.
Then `Cc1ccc(CNC(=O)CSc2c3c(nc4cc(Cl)ccc24)CCCC3)cc1`, with -19.8%; and `CCCC12CN3CC(CCC)(CN(C1)C3c1c[nH]c3ccc(OC)cc13)C2=O` (configuration not stated), with 14%; and `Cn1c(=O)c2[nH]c(NCC3CCCO3)nc2n(-c2ccccc2)c1=O` (configuration not stated), with -3.27%.
In the case of `O=C(CCSc1ccccc1)N1CCN(c2ccccc2F)CC1` it was 72.3%.
In the case of `O=C1NC(=O)C2C1C(c1ccc([N+](=O)[O-])cc1)=NN2Cc1ccccc1` (configuration not stated) it was -71.6% (active).
Consider `Cc1ccc(-c2cnc(C3CC3)o2)cc1S(=O)(=O)Nc1cccc(C)c1C`, for which the activity change, negative = inhibition was -35%.
Consider `Cc1ccc(CCNC(=O)c2nnc(Cc3cccc(F)c3)o2)cc1`, for which the activity change, negative = inhibition was -16.3%.
For `C#CCOc1ccc(C2CC(=O)Nc3c2c(C)nn3-c2nc(C)cc(C)n2)cc1` (configuration not stated), the activity change, negative = inhibition is -10.8%.
For `CCn1nc(C(=O)Nc2ccc(N3CCOCC3)cc2)c2ccccc2c1=O`, the activity change, negative = inhibition is -3.67%.
Take `COc1ccc(Cl)cc1NC(=O)CSc1nc(=O)[nH]c2c1CCCC2`: the activity change, negative = inhibition was 31.1%.
Turning to `CCn1c2ccccc2c2cc(NC(=O)COc3ccc(C)cc3C)ccc21`, the activity change, negative = inhibition was -8.23%.
Then `COc1ccc(CNC(=O)CS(=O)Cc2nc(-c3cccc(C)c3)oc2C)cc1` (configuration not stated), with -7.8%; and `COc1cccc(/C=N/Nc2ncc(C(F)(F)F)cc2Cl)c1O`, with -102% (active).
